This note sets out measurements from PubChem BioAssay AID2073 (Sanford-Burnham Center for Chemical Genomics, 2009).

Where “and” joins values, the source holds several entries; their conditions need not be identical. Equal entries are not always repeated. Hit rate of the full screen: of about 290,000 compounds, about 570 (0.2%) were called active. Not shown: some 1% with an inconclusive outcome. This is one part of a sample in which actives are shown more often than they occur. Rule as the data show it: active = inhibition mostly above about 51% (no sharp cut-off); inconclusive = no clear call, values can overlap the other calls; inactive = mostly below about 53%.

The target of the assay is Voltage-dependent N-type calcium channel subunit alpha-1B (Homo sapiens) (UniProt Q00975). Put plainly: inhibitors of Mint1-CaV2.2 protein interaction, biochemical, HTRF (AID 2073). The following applies: at 20 µM, stronger effect = higher value.
Where [1] appears, read: measured here: average of repeat tests.

Sequence of Voltage-dependent N-type calcium channel subunit alpha-1B (Homo sapiens) (Q00975 whole entry, looked up): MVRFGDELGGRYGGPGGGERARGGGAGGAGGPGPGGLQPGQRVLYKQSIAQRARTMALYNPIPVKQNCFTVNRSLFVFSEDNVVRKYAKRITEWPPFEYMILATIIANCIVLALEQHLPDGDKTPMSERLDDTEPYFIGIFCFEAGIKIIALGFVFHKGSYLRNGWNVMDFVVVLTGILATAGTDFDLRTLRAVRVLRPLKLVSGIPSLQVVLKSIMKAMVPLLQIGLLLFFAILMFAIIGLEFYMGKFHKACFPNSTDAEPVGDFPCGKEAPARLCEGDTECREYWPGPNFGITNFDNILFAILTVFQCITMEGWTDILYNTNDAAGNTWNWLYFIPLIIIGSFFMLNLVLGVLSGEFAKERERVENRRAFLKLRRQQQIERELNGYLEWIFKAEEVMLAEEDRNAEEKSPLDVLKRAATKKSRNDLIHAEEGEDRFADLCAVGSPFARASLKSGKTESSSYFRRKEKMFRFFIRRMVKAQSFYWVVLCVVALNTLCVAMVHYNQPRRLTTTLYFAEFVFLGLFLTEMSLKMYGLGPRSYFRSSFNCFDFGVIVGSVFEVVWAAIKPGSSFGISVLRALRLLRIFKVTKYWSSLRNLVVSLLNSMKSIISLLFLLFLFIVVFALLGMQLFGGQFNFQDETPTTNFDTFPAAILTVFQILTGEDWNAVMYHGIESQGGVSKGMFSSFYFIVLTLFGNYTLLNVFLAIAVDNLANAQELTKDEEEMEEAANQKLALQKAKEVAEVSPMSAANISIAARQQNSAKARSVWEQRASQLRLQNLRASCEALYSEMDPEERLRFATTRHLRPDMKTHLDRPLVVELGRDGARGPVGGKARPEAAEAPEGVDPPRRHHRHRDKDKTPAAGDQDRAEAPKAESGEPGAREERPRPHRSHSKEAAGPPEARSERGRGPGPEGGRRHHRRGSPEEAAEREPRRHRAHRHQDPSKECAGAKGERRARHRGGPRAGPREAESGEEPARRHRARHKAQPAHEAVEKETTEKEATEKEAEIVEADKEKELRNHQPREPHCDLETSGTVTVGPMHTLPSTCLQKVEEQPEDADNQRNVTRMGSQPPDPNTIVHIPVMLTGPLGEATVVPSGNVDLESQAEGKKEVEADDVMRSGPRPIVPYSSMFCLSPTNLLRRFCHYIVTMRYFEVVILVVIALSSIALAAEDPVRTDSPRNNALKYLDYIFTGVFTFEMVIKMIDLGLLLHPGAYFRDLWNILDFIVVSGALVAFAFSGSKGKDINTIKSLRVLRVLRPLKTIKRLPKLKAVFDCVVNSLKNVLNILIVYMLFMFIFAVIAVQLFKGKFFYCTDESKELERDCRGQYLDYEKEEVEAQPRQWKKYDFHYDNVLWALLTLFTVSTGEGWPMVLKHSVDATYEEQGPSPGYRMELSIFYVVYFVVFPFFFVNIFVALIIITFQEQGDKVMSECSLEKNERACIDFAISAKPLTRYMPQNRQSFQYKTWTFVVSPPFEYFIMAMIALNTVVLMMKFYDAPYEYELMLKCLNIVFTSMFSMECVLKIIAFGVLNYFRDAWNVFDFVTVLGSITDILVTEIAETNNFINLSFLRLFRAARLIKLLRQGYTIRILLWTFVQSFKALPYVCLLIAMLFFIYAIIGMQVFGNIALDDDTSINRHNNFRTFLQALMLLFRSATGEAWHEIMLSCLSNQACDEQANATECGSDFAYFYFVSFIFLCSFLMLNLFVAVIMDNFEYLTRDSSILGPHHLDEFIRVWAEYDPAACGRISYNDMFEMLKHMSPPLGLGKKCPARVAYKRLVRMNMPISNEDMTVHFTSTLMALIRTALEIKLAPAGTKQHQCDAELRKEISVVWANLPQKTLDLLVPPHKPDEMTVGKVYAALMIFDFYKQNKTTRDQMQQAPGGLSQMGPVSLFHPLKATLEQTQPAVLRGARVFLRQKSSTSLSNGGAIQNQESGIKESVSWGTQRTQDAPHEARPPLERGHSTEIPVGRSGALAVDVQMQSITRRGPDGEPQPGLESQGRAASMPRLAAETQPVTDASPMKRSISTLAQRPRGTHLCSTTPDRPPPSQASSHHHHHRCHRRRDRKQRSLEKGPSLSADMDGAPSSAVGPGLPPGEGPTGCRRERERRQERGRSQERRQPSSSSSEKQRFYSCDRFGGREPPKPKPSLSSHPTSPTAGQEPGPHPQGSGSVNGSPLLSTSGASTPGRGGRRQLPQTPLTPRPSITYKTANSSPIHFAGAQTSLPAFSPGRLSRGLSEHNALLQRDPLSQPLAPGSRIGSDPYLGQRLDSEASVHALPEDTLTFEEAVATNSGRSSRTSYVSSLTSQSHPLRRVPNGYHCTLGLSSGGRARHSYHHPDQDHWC

Take `COCCNC(=O)C(c1ccc(OC)cc1)N(CCOC)C(=O)CCC(=O)Nc1nccs1` (stereo not given): the inhibition is -3.6% (inactive).

On to `O=c1c2c(nc3nc(NCc4cccc5ccccc45)[nH]n13)CCC2`, for which the inhibition was 4.9% (inactive).

Take `CN(C)CCNc1nc2c(c(=O)[nH]c(=O)n2C)n1CC(O)COc1ccc(Cl)cc1` (stereo not given): the inhibition was -3% (inactive).

Consider `Oc1c(Br)cc(C=Nc2ccc3nc(-c4ccccc4)[nH]c3c2)c(O)c1Br`, for which the inhibition is 83.1% (active).

Turning to `Cc1cccc(NC(=O)CCN2C(=O)C3C4C=CC(C4)C3C2=O)n1` (stereo not given), the inhibition is 22% (inactive).

For `CN(C)c1ccc(O)c2c1CC1CC3[C@@H](N(C)C)C(=O)C(C(N)=O)=C(O)[C@]3(O)C(=O)C1=C2O` (stereo not given in full), the inhibition was 22.3% (inactive).

On to `O=S(=O)(c1ccc(F)c(F)c1)N1CCCc2ccccc21`, for which the inhibition is -1.2% (inactive).

In the case of `COc1ccc(CN(C(=O)c2cc(=O)c3cc(C)cc(C)c3o2)C2CCS(=O)(=O)C2)cc1` (stereo not given), the inhibition was 0% (inactive).

Take `O=S(=O)(Nc1cc(Sc2ncn[nH]2)c(O)c2ccccc12)c1ccccc1`: the inhibition is 56.7% (inactive). Further, the inhibition under setting [1] is -21.5%.

`CS(=O)(=O)N(CC(=O)Nc1ccc2c(c1)OCCO2)Cc1ccc(Cl)cc1`: the inhibition was -3.3% (inactive).

For `CCOc1ccc(N2C(=O)CC(S/C(N)=N/N=C/c3cccs3)C2=O)cc1` (stereo not given), the inhibition is 10.6% (inactive).

As to `O=C([C@@H]1Cc2ccccc2CN1)N1CCN(Cc2ccccc2)CC1`, the inhibition is 8.9% (inactive).

With `CCOC(=O)c1nc2sc3c(c2c(=O)[nH]1)CCCC3`, the inhibition was 29.6% (inactive) and 12.3% (inactive).

Take `O=C(CSc1nnc(SCc2ccccc2)s1)N/N=C/C=C/c1ccco1`: the inhibition is 50.1% (active).

As for `O=S(=O)(Nc1cc(Sc2cccc3cccnc23)c(O)c2ccccc12)c1ccc(F)cc1`, the inhibition was -17% (inactive).

Regarding `COc1ccc(N2CC(C(=O)N/N=C/c3c[nH]c4ccccc34)CC2=O)cc1` (stereo not given), the inhibition is 17.8% (inactive).

`CC(C)CNC(=O)CSc1nc(-c2cccs2)cc(C(F)(F)F)n1`: the inhibition was 16.7% (inactive).

With `CCOc1ccc(/C=N/NC(=O)CSc2n[nH]c(=O)[nH]c2=O)cc1OC`, the inhibition is -0.5% (inactive).

Turning to `CCNc1nc(-c2cc(C)n(Cc3ccco3)c2C)cs1`, the inhibition is 71.4% (inactive). In addition, under setting [1], the inhibition is -8.8%.

As for `Cc1oc(-c2ccccc2F)nc1CS(=O)(=O)CC(=O)N1CCCCCC1`, the inhibition is -4.2% (inactive).

As for `CN(C)S(=O)(=O)c1cccc(NC(=S)Nc2cccc3cnccc23)c1`, the inhibition was 51.6% (active).

`Cc1ccccc1C(=O)NC(C(N)=O)P(=O)(OC(C)C)OC(C)C` (stereo not given): the inhibition was -2.5% (inactive).

Turning to `Cc1ccc(NC(=O)NC(=O)CSc2nnnn2C)c(C)c1`, the inhibition is -7.8% (inactive).

As for `CCc1ccccc1NC(=O)COc1ccc(N2CC(C(N)=O)CC2=O)cc1` (stereo not given), the inhibition is 11.4% (inactive).

For the compound `Cn1nnc2cc(NC(=O)N3CCN(c4ccccn4)CC3)ccc21`, the inhibition is -0.5% (inactive).

As to `O=C(COC(=O)c1ccc(NS(=O)(=O)c2cccs2)cc1)NCC1CCCO1` (stereo not given), the inhibition is -3% (inactive).

As to `Cc1ccc(S(=O)(=O)N2CCN(CCNC(=O)C(=O)NCc3ccccc3)CC2)cc1`, the inhibition was -2.1% (inactive).

With `COc1ccc(N2C(=O)C(Cl)=C(Oc3cccc(OC)c3)C2=O)cc1`, the inhibition is 56.7% (active).

Turning to `COc1ccc(-c2nn(-c3ccccc3)cc2C(=O)N/N=C/c2ccc([N+](=O)[O-])o2)cc1`, the inhibition was 50.6% (inactive). Also, under setting [1], the inhibition came to 11.4%.

Turning to `Cc1ccc2c(c1)C1C=CCC1C(C(=O)O)N2` (stereo not given), the inhibition was 39.2% (inactive).

Consider `COCCSc1nnc(NC(=O)c2ccc3c(c2)OCO3)s1`, for which the inhibition was 3.7% (inactive).

`Cc1ccc2c(c1)N(CCCC(=O)NCc1ccc3c(c1)OCO3)C(=O)CO2`: the inhibition was 9.3% (inactive).

Turning to `Cc1nc(C)c(C(=O)OCC(=O)N2CCN(c3ccccc3)CC2)s1`, the inhibition is -4.9% (inactive).

For `CCC(=O)N1CCc2cc(S(=O)(=O)CCC(=O)Nc3ccc(OC)c(OC)c3)ccc21`, the inhibition was 5.3% (inactive).

Regarding `CCCCn1c(O)c(/C=C/C=C/C=Nc2ccccc2)sc1=S`, the inhibition is 71.6% (active).

Consider `O=C1N=C(N2CCCC2C(=O)O)S/C1=C\c1ccco1` (stereo not given), for which the inhibition was 95.1% (active).

Consider `Cc1nc2sc(C(c3cccc(F)c3)N3CCN(C(=O)c4ccco4)CC3)c(O)n2n1` (stereo not given), for which the inhibition is 3.9% (inactive).

With `CC1(C)Cc2c(c(-c3ccco3)nc3sc4c(NCCCO)ncnc4c23)CO1`, the inhibition is 5.3% (inactive).

For the compound `COc1cccc(NC(=O)c2ccc(-c3ccccc3[N+](=O)[O-])o2)c1`, the inhibition is 52.1% (inactive). In addition, the inhibition under setting [1] amounted to 1.4%.

With `O=C(COc1ccc(Cl)cc1Cl)c1ccc[nH]1`, the inhibition is 21.1% (inactive).

As to `O=C(NCCO)c1cccc(Nc2nc(-c3ccccc3)c3cc(Cl)ccc3n2)c1`, the inhibition was 11.1% (inactive).

As to `CCOc1cc(C2CC(=O)N3CN(C4CCCCC4)CSC3=C2C#N)ccc1O` (stereo not given), the inhibition was 62.4% (active).

For the compound `COc1ccc(Br)cc1/C=c1\sc2nc(-c3ccco3)nn2c1=O`, the inhibition was 66.4% (active).

For the compound `Clc1ss/c(=N\c2ccccn2)c1Cl`, the inhibition is 6.4% (inactive).

As for `CCOC(=O)c1cc2c(N)c(C(=O)c3cc(C#N)c(SC)nc3C)sc2nc1C`, the inhibition is 8.2% (inactive).

For `O=C(CSc1nnc(SCc2ccc(Cl)cc2)s1)N/N=C/c1c[nH]c2ccccc12`, the inhibition is 50.2% (inactive). Moreover, the inhibition under setting [1] was 42.7%.

Take `COc1ccc(Br)cc1C1CC(=O)N2CN(Cc3ccccc3)CSC2=C1C#N` (stereo not given): the inhibition is 93.2% (active).

In the case of `CCc1ccc(Nc2n[n+](-c3ccccc3)c(-c3ccc(OC)c(Br)c3)s2)cc1`, the inhibition was 19.2% (inactive).

On to `CCCn1cnc2cc(NC(=O)c3ccco3)ccc21`, for which the inhibition is 10.4% (inactive).

For `CNC(=S)NNC(=O)Cc1ccc(OC)c(OC)c1`, the inhibition is -18.7% (inactive).

For `O=C(Nc1cccc(Cl)c1)Nc1ccccc1C(=O)NCc1ccco1`, the inhibition is 3.4% (inactive).

`Cc1ccc2c(Cl)cc(Cl)c(OCC(=O)NC(=O)NCc3ccco3)c2n1`: the inhibition was 17.4% (inactive).

Turning to `CC(C)c1ccc(C2NC(=S)NC3=C2C(=O)CC(C)(C)C3)cc1` (stereo not given), the inhibition is -9.1% (inactive).

Turning to `CSc1cccc(NC(=O)c2cc(S(=O)(=O)N3CCCC3)cn2C)c1`, the inhibition is 8.5% (inactive).

Consider `COc1ccc(Nc2nc3[nH]c(=O)cc(O)c3s2)cc1`, for which the inhibition was 87.5% (inactive). Besides, the inhibition under setting [1] is 17.2%.

For the compound `COc1ccc2c(Cl)c(C(=O)N/N=C3\CCCC(=O)C3)sc2c1`, the inhibition is 50.9% (active).

As for `O=C(O)c1cc(C(=O)O)cc(-c2ccc(/C=c3/sc4nc5ccccc5n4c3=O)o2)c1`, the inhibition was 67% (active).

Regarding `COc1ccc(/C=C/c2ccc3c(Br)ccc(O)c3n2)cc1`, the inhibition was 32.5% (inactive).

As to `Cc1ccc(-n2nnnc2SCC(=O)Nc2sccc2C#N)cc1`, the inhibition was 0% (inactive).
